The structures appear in SMILES notation. The whole screen tested about 240,000 compounds, of which about 15 (0.006%) were called active. Not all results are given here. Values without a mark were called inactive. The call rests on the fitted dose curve; in most records, active means well fitted inhibition curve with a large enough effect; inconclusive means small, poorly fitted or top-dose-only effect, or effect the other way, or another doubt; inactive means no such curve, though single readings can be large or run the other way.

The assay has as its target Lysosomal alpha-glucosidase (Homo sapiens) (UniProt P10253). Put plainly: qHTS Assay for Inhibitors and Activators of Human alpha-Glucosidase From Spleen Homogenate.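 Further: 0% = enzyme with vehicle and -100% = no enzyme basal signal.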 To be noted: 4-MU-alpha-glucoside fluorescence; series mostly up to 79.9 µM; activity change, negative = inhibition: at the top concentration. From the text: NIH Chemical Genomics Center [NCGC] NIH Molecular Libraries Probe Production Centers Network [MLPCN] MLPCN Grant: R03 MH084841-01 Assay Submitter (PI): Wei Zheng NCGC Assay Overview: Alpha-glucosidase is responsible for the hydrolysis of terminal, non-reducing 1,4-linked alpha-D-glucose residues, which releases alpha-D-glucose. It is a lysosomal hydrolase that is required for the degradation of a small percentage (1-3%) of cellular glycogen in humans. Deficiency of this enzyme results in glycogen-storage disease type II (GSDII), also referred to as Pompe disease, an autosomal recessive disorder. Structurally normal glycogen is accumulated in the lysosomes and cytoplasm in affected patients, primarily in muscle tissues. Excessive glycogen storage within lysosomes may interrupt normal functioning of other organelles and leads to cellular injury. In turn, this leads to enlargement and dysfunction of the entire organ involved (eg: cardiomyopathy and muscle weakness). It has been reported that the improper folding and trafficking of alpha-glucosidase resulting from genetic mutations may account for a significant number of Pompe patients. […] We optimized this alpha-glucosidase assay in 1536-well plate format for identification of novel small molecule inhibitors or activators with structures other than the sugar analogs in order to develop new pharmacological chaperones. In particular, this assay is directed towards discovering compounds active in a more natural setting, tissue homogenate, that may have been missed by screens of the purified enzyme under more stringent conditions.
NCGC Assay Protocol Summary: This is a fluorogenic enzyme assay with 4-methylumbelliferyl-alpha-D-glucopyranoside as the substrate and human spleen homogenate containing alpha-glucosidase as the enzyme preparation. Upon hydrolysis of this fluorogenic substrate, the resulting product, 4-methylumbelliferone (which excites at 365 nm and emits at 440 nm) can be detected by a fluorescence plate reader. Data were normalized to the controls for basal activity (without enzyme) and 100% activity (with enzyme). The AC50 values were determined from concentration-response data modeled with the standard Hill equation. Assay buffer: 50 mM citric acid (titrated with potassium phosphate to pH 5.0), 0.01% Tween-20 (pH 5.0 is an optimal condition for this enzyme assay) 1536-well assay protocol for the alpha-glucosidase from human spleen homogenate: (1) Add 2 ul/well spleen homogenate (1 ug) (2) Add 23 nL compounds in DMSO solution. The final titration was 0.5 nM to 58 uM. (3) Add 2 ul of substrate (1 mM final) (4) Incubate at 37 C for 40 min (5) Add 2 ul stop solution (1M NaOH and 1M Glycine mixture, pH 10) (6) Detect the assay plate in a ViewLux plate reader (PerkinElmer) with Ex=365 nm and Em=440nm. Keywords: Alpha-glucosidase, Pompe Disease, pharmacological chaperone, chaperone therapy, high throughput screening, alpha-glucosidase inhibitor, MLSMR, MLSCN, NIH Roadmap, qHTS and NCGC
On to `O=c1cc(-c2ccc(O)cc2)oc2c([C@@H]3O[C@H](CO)[C@@H](O)[C@H](O)[C@H]3O)c(O)cc(O)c12`, for which the “activity change, negative = inhibition” value was -3.5%.

Regarding `Cc1sc2ncnc(Sc3nc4ccccc4s3)c2c1C`, the “activity change, negative = inhibition” value was 0.103%.

For the compound `COc1ccc(C(CC(=O)c2ccccc2)S(=O)(=O)c2ccccc2)cc1` (stereo not given), the “activity change, negative = inhibition” value is -2.69%.

Turning to `O=C1NNC(c2ccccc2)=N/C1=C\c1ccc(Cl)cc1`, the “activity change, negative = inhibition” value was -5.13%.

Turning to `CC(O)[C@@H](N)C(=O)O` (stereo not given in full), the “activity change, negative = inhibition” value was -7.94%.

On to `OCCC(O)CO` (stereo not given), for which the call was inactive.

As for `Cc1ccc(-c2cn(S(=O)(=O)c3cccc([N+](=O)[O-])c3)nc2N)cc1`, the “activity change, negative = inhibition” value was 6.15%.

As for `ONC(=Nc1ccccc1)c1ccccc1Cl`, the “activity change, negative = inhibition” value is 1.48%.

In the case of `Cc1c(Br)ccc(NC(=O)COc2ccccc2C(N)=O)c1C`, the “activity change, negative = inhibition” value is -5.13%.

For the compound `O=C(NCCc1ccccc1)C1CCN(S(=O)(=O)c2ccc(Br)s2)CC1`, the “activity change, negative = inhibition” value was -4.51%.

As for `C=CCn1c(SCC(=O)c2c(N)n(C)c(=O)n(C)c2=O)nc2sc(CC)cc2c1=O`, the “activity change, negative = inhibition” value is -7.65%.

For `C=CCOC(=O)C(=C)C`, the “activity change, negative = inhibition” value is -4.26%.

In the case of `Cc1ccc(SCC(CC(C)C)N2CCN(CCc3ccccc3)CCC2=O)cc1` (stereo not given), the “activity change, negative = inhibition” value was -4.74%.

With `Cc1nc(=O)c(-c2ccccc2)c(C)n1-c1ccc(Br)cc1`, the “activity change, negative = inhibition” value is 7.69%.

In the case of `Cc1cc(OCCCC(=O)NCCN2C(=O)S/C(=C\c3cccnc3)C2=O)ccc1Cl`, the “activity change, negative = inhibition” value is -3%.

As to `Fc1ccc(Cl)cc1-c1nc(Nc2ccncc2)c2nccnc2n1`, the “activity change, negative = inhibition” value is -5.39%.

In the case of `CCOC(=O)c1sc(C)c2c1NC(C)(c1cccc3ccccc13)NC2=O` (stereo not given), the “activity change, negative = inhibition” value is -10.3%.

Regarding `COc1ccc2c(c1)c(=O)c(C(=O)c1ccc(Cl)cc1)cn2CC(=O)Nc1ccc(F)cc1`, the “activity change, negative = inhibition” value was -1.59%.

Turning to `CCOCCOC(=O)C(C)Oc1ccc(Oc2ncc(C(F)(F)F)cc2Cl)cc1` (stereo not given), the “activity change, negative = inhibition” value was -18.4%.

Take `S=c1ccc2ccccc2[nH]1`: the “activity change, negative = inhibition” value was -2.88%.

As to `C=CCC(C(=O)c1ccccc1)[N+](C)(C)CC=C` (stereo not given), the “activity change, negative = inhibition” value is 9.7%.

Regarding `O=c1[nH]oc(O)c1-c1ncc(C(F)(F)F)cc1Cl`, the “activity change, negative = inhibition” value is -2.21%.

On to `Cc1cc2ccccn2c1C(=O)c1cccc(S(=O)(=O)N2CCOCC2)c1`, for which the “activity change, negative = inhibition” value is 3.4%.

As for `CC(=O)NNC(=O)c1csc(Cc2c(Cl)sc3ccc(Cl)cc23)n1`, the “activity change, negative = inhibition” value was 0.106%.

On to `CCCCc1nn(-c2ccccc2C(F)(F)F)c(=O)n1Cc1ccc(-c2ccccc2S(=O)(=O)NC(=O)c2sccc2C)cc1`, for which the “activity change, negative = inhibition” value was -2.88%.

Consider `COC(=O)c1sc(-c2ccc(C(C)(C)C)cc2)cc1NC(=O)/C=C/C(=O)O`, for which the “activity change, negative = inhibition” value is -12.5%.

As to `CNC(=O)[C@]1(C(F)(F)F)C[C@H](CCc2ccccc2)CCCO1`, the “activity change, negative = inhibition” value is 0.869%.

Turning to `C[C@@H]1O[C@@H](OC[C@H]2O[C@@H](Oc3cc(O)c4c(c3)O[C@H](c3ccc(O)c(O)c3)CC4=O)[C@H](O)[C@@H](O)[C@@H]2O)[C@H](O)[C@H](O)[C@H]1O`, the “activity change, negative = inhibition” value was -6.97%.

With `O=C1C[C@@H](c2ccc3ccccc3c2)N1S(=O)(=O)c1ccccc1[N+](=O)[O-]`, the “activity change, negative = inhibition” value was 4.03%.

Consider `O=C(Nc1cc(C(=O)Nc2ccc(S(=O)(=O)O)cc2)cc(C(=O)Nc2ccc(S(=O)(=O)O)cc2)c1)Nc1cc(C(=O)Nc2ccc(S(=O)(=O)O)cc2)cc(C(=O)Nc2ccc(S(=O)(=O)O)cc2)c1`, for which the “activity change, negative = inhibition” value was -9.55%.

Take `O=c1[nH]c(CN2CCN(S(=O)(=O)c3ccc4c(c3)OCCO4)CC2)nc2sc3c(c12)CCCC3`: the “activity change, negative = inhibition” value is -15.2%.

With `CC(Oc1ccc(Br)cc1Br)C(=O)NC1CCCC1` (stereo not given), the “activity change, negative = inhibition” value was -1.67%.

Consider `O=C(O)C1CC=CC2CCN(C3CCCCC3)C(=O)C21` (stereo not given), for which the “activity change, negative = inhibition” value is 0.181%.

In the case of `COc1ccc(Br)cc1C1C2C=CCC(C)C2C(=O)N1Cc1ccccc1` (stereo not given), the “activity change, negative = inhibition” value is -1.05%.

In the case of `CCCCC/C=C\C/C=C\CCCCCCCCCC(N)=O`, the “activity change, negative = inhibition” value is 6.05%.

Regarding `CCCCN(CC)C(=O)c1ccccc1Oc1ccccc1`, the “activity change, negative = inhibition” value was -0.108%.

Regarding `O=C(COc1ccc(/C=N/NS(=O)(=O)c2ccccc2)cc1)NCCc1ccccc1`, the “activity change, negative = inhibition” value was -1.54%.

As for `Oc1ccc(N2CCN(C(=S)NCc3ccccc3)CC2)cc1`, the “activity change, negative = inhibition” value is 5.73%.

Regarding `COc1ccc(C[C@H](C(=O)O)N2C(=O)c3ccc(C(=O)O)cc3C2=O)cc1`, the “activity change, negative = inhibition” value is 6.17%.

For `CCNc1nc(NC(C)C)nc(N2CC(=O)N(CC(=O)OCC)C2=N)n1`, the “activity change, negative = inhibition” value is 4.96%.

`Cc1cc2oc(C(=O)Nc3c(C)n(C)n(-c4ccccc4)c3=O)c(C)c2cc1Cl`: the “activity change, negative = inhibition” value is 2.59%.

`CC1(C)Cc2nc3sc4c(SCC(=O)NC(c5ccccc5)c5ccccc5)ncnc4c3cc2CO1`: the “activity change, negative = inhibition” value was 0.724%.

For the compound `FC(F)(F)c1nc(-c2ccccc2)ncc1-c1nnnn1-c1ccccc1`, the “activity change, negative = inhibition” value was -4.01%.

For the compound `CCCCNc1ccc(C(=O)Nc2cccc(C)n2)cc1[N+](=O)[O-]`, the “activity change, negative = inhibition” value was -0.299%.

On to `COc1cc(NS(=O)(=O)c2ccc3ccccc3c2)c2ncccc2c1`, for which the “activity change, negative = inhibition” value is -1.54%.

Take `CC/C(=N\NC(=O)c1ccccc1Cl)c1ccc(Br)s1`: the “activity change, negative = inhibition” value was -2.79%.

Regarding `Cc1noc(C)c1-c1ccc2ncnc(NC(C)c3ccco3)c2c1` (stereo not given), the “activity change, negative = inhibition” value is 2.91%.

As to `CN(C)CCc1c[nH]c2ccc(Cn3cncn3)cc12`, the “activity change, negative = inhibition” value is -4.52%.

In the case of `CC1CCC(C(C)C)C(=O)/C1=C\c1ccc(NC(=O)CCC(=O)O)cc1` (stereo not given), the “activity change, negative = inhibition” value is -3.03%.

In the case of `O=c1[nH]c2cccnc2n(CCNc2ncc(C(F)(F)F)cc2Cl)c1=O`, the “activity change, negative = inhibition” value was -8.68%.

The record behind these values is PubChem BioAssay AID2112 (National Center for Advancing Translational Sciences (NCATS), 2009).
